Laboratory results taken from PubChem BioAssay (NCATS).
Records with an inconclusive call do not appear. A number with no mark means an inactive call. Activity calls are given as the source filed them. Unless noted, calls follow the shape of the full dose curve.

Columns and labels:
[1] = Cell Viability - BJ (AID 421); conditions: BJ fibroblast viability, qHTS;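 also: potency is read from the fitted curve at half-maximal effect; cells exposed to compound for 40 hours at 37 °C before readout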
Summary of the method: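 Cytotoxicity as drop in intracellular ATP (CellTiter-Glo, 20 min RT) after 40 hr compound exposure of BJ fibroblasts at 37 °C. Titrations scaled between DMSO and 100 uM tamoxifen, Hill-fitted for AC50.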

[2] = Cell Viability - Jurkat (AID 426;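 active = dose-dependent loss of cell ATP signal giving a full or clear fitted curve, ranked by lower potency value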;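 also: potency is read from the fitted curve at half-maximal effect; cells exposed to compound for 40 hours at 37 °C before ATP read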); conditions: qHTS
Summary of the method: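 Cytotoxicity taken as drop in cellular ATP (CellTiter-Glo luminescence, 20 min room temperature) after 40 hr, 37C treatment of 5000 Jurkat Clone E6-1 cells per well; concentration-response fitted with Hill equation for AC50.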

[3] = Cell Viability - Hek293 (AID 427;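 active = compounds whose dose-response curve shows a full or clear partial loss of cell viability, called from curve shape rather than a numeric limit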;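 also: potency is read from the fitted curve at half-maximal effect; cells exposed to compound for 40 hours at 37 °C before reading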); conditions: qHTS
Summary of the method: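 Luminescent ATP content (CellTiter-Glo, 20 min at room temperature) was measured after a 40 hr, 37 °C compound exposure of HEK293 cells. AC50 values came from Hill-equation fits of qHTS concentration-response data normalized to DMSO and 100 uM tamoxifen.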

[4] = Cell Viability - HepG2 (AID 433); conditions: qHTS;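 also: potency is read from the fitted curve at half-maximal effect; potency for ATP loss meaning cytotoxicity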
Summary of the method: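 HepG2 hepatocellular carcinoma cells (1500/well) were treated with compounds for 40 h at 37 °C in complete medium; intracellular ATP was read by CellTiter-Glo luminescence. Data were normalized to DMSO and 100 uM tamoxifen, and AC50 came from Hill fits.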

[5] = Cell Viability - MRC5 (AID 434); conditions: MRC5 lung fibroblast viability, qHTS;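 also: potency is read from the fitted curve at half-maximal effect; potency reflects cytotoxicity seen as loss of intracellular ATP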
Summary of the method: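 AC50 values come from Hill-equation fits of intracellular ATP loss, measured by CellTiter-Glo luminescence. Normal lung fibroblasts (MRC5) had 40 hr compound treatment at 37 C, normalized between DMSO and 100 uM tamoxifen.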

[6] = Cell Viability - SK-N-SH (AID 435); conditions: SK-N-SH neuroblastoma cell viability qHTS;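 also: potency is read from the fitted curve at half-maximal effect; compound exposure lasted 40 h at 37 °C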
Summary of the method: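 SK-N-SH human neuroblastoma cells (1500/well) were exposed to compounds in complete medium for 40 h at 37 °C, and intracellular ATP was then measured by CellTiter-Glo luminescence. AC50 was taken from Hill fits, normalized to DMSO and 100 uM tamoxifen.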

[7] = NFAT Signaling Pathway (AID 444; active = well fitted curve in either direction with a large enough effect, not every such curve was filed as active;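 also: carbachol stimulus at about its EC50 of 1 µM final; % is scaled to controls: 0 for no effect and ±100 for the full control effect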); conditions: Jurkat NFAT-bla M1, carbachol, beta-lactamase ratio, 5 h; at 17.2 µM (top of the series) unless noted
Summary of the method: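 Read-out: CCF4 FRET ratio (460 nm/530 nm) after 1 h RT dye loading, used for %activity and AC50 from titration series. Cells: Jurkat NFAT-β-lactamase/M1 line, treated with compound plus 1 uM carbachol for 5 h, 37 °C.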

[8] = Stat Signaling Pathway (AID 446; active = well fitted curve in either direction with a large enough effect, not every such curve was filed as active;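 also: ME-180 cervical cancer cells given 40 pM IL-6 alongside compound; SIE-controlled beta-lactamase reporter measured as 460/530 nm FRET emission ratio; % is scaled to controls: 0 for no effect and ±100 for the full control effect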); conditions: ME-180 (cervical carcinoma) SIE beta-lactamase reporter, IL-6 stimulated, 5 h; series mostly up to 17.2 µM
Summary of the method: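 FRET read-out (405 nm excitation, 460/530 nm emission) of a beta-lactamase reporter under a STAT-inducible element in ME-180 cervical carcinoma cells. Cells with compound receive 40 pM IL-6 for 5 h. Values are normalised to AC90 stimulation and AC90 JAK-inhibitor controls.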

## Cc1ccc(S(=O)(=O)O)cc1C
[1]
  Potency: > 92 µM
[2]
  Potency: > 92 µM
[3]
  Potency: > 92 µM
[4]
  Potency: > 92 µM
[5]
  Potency: > 92 µM
[6]
  Potency: > 92 µM

## O=C(O)c1ccc(OCCn2ccnc2)cc1
[7]
  activity change, negative = inhibition: -10.7%
[8]
  outcome: inactive

## N[C@@H](Cc1cc(I)c(Oc2ccc(O)c(I)c2)c(I)c1)C(=O)O
[7]
  activity change, negative = inhibition: 7.62%
[8]
  outcome: inactive

## Cn1cc(NC(=O)c2cc(NC(=O)c3cc(NC=O)cn3C)cn2C)cc1C(=O)NCCC(=N)N
[8]
  outcome: inactive

## CCCC(CCC)C(=O)OC1C[C@H]2CC[C@@H](C1)[N+]2(C)C (some centres not stated)
[7]
  activity change, negative = inhibition: -90.3% (active)
[8]
  outcome: inactive

## O=C1NCCN1c1ncc([N+](=O)[O-])s1
[7]
  activity change, negative = inhibition: -7.97%
[8]
  outcome: inactive

## Nc1nccs1
[1]
  Potency: > 92 µM
[2]
  Potency: > 92 µM
[3]
  Potency: > 92 µM
[4]
  Potency: > 92 µM
[5]
  Potency: > 92 µM
[6]
  Potency: > 92 µM

## O.O.O.O.O.O.O.O=S(=O)([O-])[O-].[Co+2]
[1]
  Potency: > 92 µM
[3]
  Potency: > 92 µM
[4]
  Potency: > 92 µM
[5]
  Potency: > 92 µM
[6]
  Potency: > 92 µM

## CCc1cn([C@H]2C[C@H](O)[C@@H](CO)O2)c(=O)[nH]c1=O
[7]
  activity change, negative = inhibition: 23.4%
[8]
  outcome: inactive

## CC[C@H]1OC(=O)[C@H](C)[C@@H](O[C@H]2C[C@@](C)(OC)[C@@H](O)[C@H](C)O2)[C@H](C)[C@@H](O[C@@H]2O[C@H](C)C[C@H](N(C)C)[C@H]2O)[C@](C)(O)C[C@@H](C)CN(C)[C@H](C)[C@@H](O)[C@]1(C)O
[1]
  Potency: > 92 µM
[3]
  Potency: > 92 µM
[4]
  Potency: > 92 µM
[5]
  Potency: > 92 µM
